BCR signal inh – inhibitors of chronic active B-cell receptor signaling; ABC-DLBCL IkBa-CBG/CBR reporter, luminescence ratio, 4 h; Potency, µM (doses to about 46.1 µM), inactives show at the top dose activity change, negative = inhibition, most hits filed as inhibitors; 340,000 compounds, 0.05% hits; AID 493014; active = well fitted inhibition curve with a large enough effect in the signal ratio, with a control signal flat, not every such curve was filed as active; inconclusive = small, poorly fitted or top-dose-only effect, or effect the other way, or a change in a side signal; the % refers to the signal ratio;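 also: potency is read from the fitted curve at half-maximal effect; plate controls were basal doxycycline-induced cells for no effect and cells given 10 µM MG132 for full effect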
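Doxycycline induced both beetle luciferases in TMD8 lymphoma cells; IKK-driven degradation limits the IkappaBalpha-fused green signal, while red luminescence normalises for cell number and nonspecific effects. Compounds tested up to 46 uM, 4 hrs.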
DT40 TDP1 no CPT – qHTS for Inhibitors of human tyrosyl-DNA phosphodiesterase 1 (TDP1): qHTS in cells in absence of CPT; 420,000 compounds, 15% hits; DT40 Tdp1-/- hTDP1 cells, no CPT, ATP luminescence, 48 h; Potency, µM (titrated, usually from 46.2 µM), without a hit: top-dose activity change, negative = growth inhibition, usual class: inhibitors; also: potency is read from the fitted curve at half-maximal effect; % is scaled to controls: 0 for no effect and ±100 for the full control effect; nearly all actives have a fitted effect of over 55% in size
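Camptothecin absent (DMSO only). Human TDP1-complemented DT40 knockout cells, 400 cells/well, 37 °C for minimum 48 hr; ATP measured via CellTiter-Glo, 30 min dark incubation, luminescence.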
DT40 TDP1 CPT – growth inhibition of DT40 Tdp1-/-;hTDP1 cells with camptothecin (screen for TDP1 inhibitors) | chicken DT40 Tdp1-/-;hTDP1 cells + 20 nM CPT, ATP luminescence, 48 h | AID 686979 | 420,000 compounds, 12% hits | Potency, µM (doses to about 46.2 µM), without a hit: at the highest dose activity change, negative = growth inhibition, most hits filed as inhibitors; also: potency is read from the fitted curve at half-maximal effect; % is scaled to controls: 0 for no effect and ±100 for the full control effect; nearly all actives have a fitted effect of over 55% in size
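Cell growth measured by CellTiter-Glo luminescence after a minimum 48 h, 37 C compound exposure with 20 nM CPT in Tdp1-knockout DT40 cells stably expressing hTDP1, seeded 400/well; qHTS titration format.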
SW480 rereplic – induces DNA re-replication in SW480 colon adenocarcinoma cells | SW480 DNA re-replication, Hoechst DNA content imaging, 48 h | Potency, µM (titrated, usually from 46.1 µM), inactives show at the top dose re-replication activation, hits mostly activators | 340,000 compounds, 1.8% hits | AID 624297; also: potency is read from the fitted curve at half-maximal effect; % of control where 0% means no effect; nearly all actives have a fitted effect of over 55% in size
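Image-based DNA-content assay: after two days of treatment, nuclei were labelled with the DNA dye Hoechst and imaged, and hits were compounds raising the count of nuclei showing high fluorescence intensity.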
MCF10A rerep – inducers of DNA re-replication in MCF 10A breast cells. AID 624296. Potency, µM (doses to about 46.1 µM), for the others: at the highest dose activity, positive = re-replication, most hits filed as activators. MCF 10A DNA re-replication, Hoechst nuclear intensity, 48 h. 350,000 compounds, 2.9% hits; also: potency is read from the fitted curve at half-maximal effect; % of control where 0% means no effect; nearly all actives have a fitted effect of over 50% in size
IL-1B inflam inh – blocks inflammasome-driven IL-1 beta release | activity change, % at 57.5 µM | THP-1 LPS/ATP IL-1B secretion, AlphaLISA, 16 h; hits give low values | 360,000 compounds, 4.7% hits; in the data active = activity change below about -50%; inconclusive = mostly about -30% to -49%; also: % is scaled to controls: 0 for no effect and ±100 for the full control effect
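Secreted IL-1B measured by AlphaLISA bead assay after 16 h compound exposure of THP-1 cells; compounds (final up to 57.5 uM) added 1 h before LPS (250 ng/mL) and ATP (1.25 mM) stimulation; lower signal means less secretion.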
Active calls of the source: *; ? = inconclusive; . = no result given; ! = a repeat was not active. This is a sample that favours compounds with a hit; in the whole collection about 19% have one here. Unless noted, calls follow the shape of the dose curve; as a rule, active = well fitted curve in the direction sought with a large enough effect; inconclusive = small, poorly fitted or top-dose-only effect, or another doubt; inactive = no such curve, though single readings can be large; an effect the other way counts as inactive or inconclusive.

SMILES | BCR signal inh | DT40 TDP1 no CPT | DT40 TDP1 CPT | SW480 rereplic | MCF10A rerep | IL-1B inflam inh
O=c1c2ccccc2sn1-c1ccc(F)cc1 | ? | 3.66µM* | 3.26µM* | ? | ? | -108.6*
Cc1nc2ccn(Cc3ccccc3)c(=O)c2cc1C(=O)N1CCN(c2ccc(F)cc2)CC1 | 3.7% | ? | ? | -1.7% | 10.6% | -13.6
CCOC(=O)c1c(C)nc(C)c(C(=O)OCC)c1-c1cccnc1 | -5.4% | ? | -2.5% | -3.4% | -1.9% | 33.5
COc1ccc(NC(=O)c2ccc(-c3ccc(-c4noc(C)n4)cc3C)cc2)cc1N1CCN(C)CC1 | ? | 2.06µM* | 2.59µM* | ? | ? | -12.3
CC(=O)NC(CC(=O)NNC(=O)c1cc2ccccc2cc1O)c1ccccc1 (configuration not stated) | 1.5% | ? | ? | ? | -35.9% | 64.9
CCOC(=O)c1c(C)[nH]c(C)c1S(=O)(=O)N1c2ccccc2CC1C (configuration not stated) | -1.4% | ? | ? | 1.1% | 7.8% | 8.6
CC(=O)N1c2ccc(S(=O)(=O)NCC3CCC(C(=O)Nc4ccccc4C)CC3)cc2CC1C (configuration not stated) | . | 20.6µM* | 25.9µM* | . | . | .
Cc1cccc(NC(=O)CNC(=O)CN2C(=O)NC3(CCCCC3C)C2=O)c1C (configuration not stated) | -0.3% | 1.0% | -1.4% | -4.0% | 1.1% | 6.5
O=C1C=C(c2ccc(-c3ccccc3)cc2)C[C@@H](c2ccc3c(c2)OCO3)C1 | -1.7% | 4.4% | 4.0% | -9.5% | 22.8% | 30.1
CN(C(=O)Cn1nc(C(=O)O)c2ccccc2c1=O)C1CCCCC1 | -9.5% | 3.3% | 14.3% | -5.5% | -0.3% | 19.3
COc1cccc(CN(C)C(=O)c2cccc(S(=O)(=O)N3CCN(Cc4ccccc4)CC3)c2)c1OC | 1.1% | 16.4µM* | 13µM* | -3.4% | 10.8% | -13.5
COc1ccc(NC(=S)N2CCC(Cc3ccccc3)CC2)cc1 | 4.0% | 5.17µM* | 10.3µM* | -2.3% | 7.2% | -58.0*
O=C(Nc1ccc2c(c1)CCCN2C(=O)c1cccs1)c1ccc(F)c(F)c1 | . | 20.6µM* | 16.4µM* | . | . | .
O=C(NC1CCCC1)N[C@@H]1C=C[C@@H](CC(=O)N2CCOCC2)O[C@@H]1CO | . | 5.2% | ? | . | . | 5.3
Cc1c(Cl)c([N+](=O)[O-])nn1CCCC(=O)N1CCN(c2ccccc2)CC1 | -6.3% | -16.1% | 14.6µM* | -2.6% | -0.2% | -6.6
O=C1CCc2cc(S(=O)(=O)N3CCCCC3)cc3c2N1CCC3 | -18.1% | -9.2% | 16.2% | -1.1% | -2.3% | 43.4
Cc1cc2nc(-c3ccc(SCc4ccccc4C#N)nc3)[nH]c2cc1C | 8.3% | 15.8µM* | ? | ? | 13.0% | ?
COc1ccc(NC(=O)C2c3ccccc3OCC(=O)N2C2CC2)cc1 (configuration not stated) | . | -21.2% | -2.8% | . | . | 10.7
CC(=O)c1cc(Cl)ccc1OCC(=O)NC1CCCC1 | -14.2% | ? | ? | -34.4% | -2.0% | 10.1
Cc1ccc(S(=O)(=O)NCC23C=CC(O2)C2C(=O)N(c4ccccc4)C(=O)C23)cc1 (configuration not stated) | -4.6% | ? | ? | ? | 4.2% | 0.4
COC[C@@H]1CCCN1c1ccc2c(c1)O[C@H](COCc1ccccc1)CN([C@H](C)c1ccccc1)S2(=O)=O | . | 20.6µM* | ? | . | . | 15.7
CCN[C@@H]1C[C@H](C)S(=O)(=O)c2sc(S(N)(=O)=O)cc21 | . | . | . | -2.1% | 8.5% | .
CCN(CC)C(=S)SCC(=O)c1ccc(Br)cc1 | ? | 23.1µM* | -3.7% | -0.5% | 11.4% | -1.7
CCc1ccccc1N1C(=O)C2CC=CCC2C1=O (configuration not stated) | -0.5% | 16.4µM* | ? | -0.9% | -0.4% | 26.2
Cc1cc(F)cc(-c2cc(C(=O)NCc3ccccn3)[nH]n2)c1 | . | -5.1% | -6.0% | . | . | -86.1*

High-throughput results from PubChem.
